HDAC3 inh: inhibitors of human histone deacetylase 3 | 320,000 tested, 0.15% active | recombinant HDAC3, fluorogenic peptide/trypsin coupled, fluorescence | O15379 | inhibition, % at 8.3 µM; in the data active = inhibition above about 26%, passing the limit was not always enough
GC-B act: GC-B (human) receptor activation; activation, % at 10 µM; HEK293-GC-B cells, CNP EC30, cGMP TR-FRET; 0% at EC30 CNP, 100% saturating CNP; 370,000 tested, 0.11% active; P20594;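 active = activation at 10 µM reaching about 35% in either raw or pattern-adjusted values, limit read from the data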
ALR inh: inhibitors of human sulfhydryl oxidase ALR. P55789. 290,000 tested, 3.8% active. purified ALR, DTT oxidation, H2O2 HRP-luminol luminescence. inhibition, % (no concentration beside the values). AID 485317;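 active = mean replicate inhibition above about 79%, with every replicate also reaching it, limit read from the data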
GC-A act: GC-A (human) enzyme activation. P16066. HEK293 GC-A cells, cGMP TR-FRET, EC30 ANP; 0% at EC30 ANP, 100% saturating ANP. activation, % at 10 µM. 370,000 tested, 0.14% active; in the data active = activation above about 40%
Active calls of the source: *; / = no result given. The sample as a whole holds a higher share of hits than the screen did.

SMILES	HDAC3 inh	GC-B act	ALR inh	GC-A act
O=C(CSc1nnc(SCc2cccc3ccccc23)s1)Nc1ccc(C(=O)O)cc1	6.7	-2.1	98.4*	-2.4
COc1ccc(/C=C/S(=O)(=O)NCc2ccc(F)cc2)c(CNC(=O)OC(C)(C)C)c1	/	-3.0	/	-6.2
Cc1ccc(NC(=O)CS(=O)Cc2nc(-c3ccc(C)cc3)oc2C)cc1 (centres undefined)	-2.8	2.7	98.8*	6.0
CN(C)c1ccc(CNC(=O)c2cc(S(=O)(=O)N3CCOCC3)cn2C)cc1	2.5	0.6	97.6*	1.4
Cc1ccc(Oc2coc3cc(OC(=O)c4cccs4)ccc3c2=O)cc1	9.7	0.5	/	-5.3
Cc1ccc(C2c3[nH]c4ccccc4c3C[C@H]3C(=O)N(c4ccccc4C(=O)N4CCC(C(=O)O)CC4)C(=O)N23)cc1 (some centres undefined)	-3.2	22.9	15.9	11.8
COc1ccc(S(=O)(=O)N2CCOCC2)cc1OC	2.8	3.8	1.2	2.1
COCc1cc(N2CCNC[C@H]2C)ccc1N1C[C@@H](C)O[C@@H](C)C1	/	5.9	/	1.8
C[C@@H]1CN([C@@H](C)CN(C)C)C(=O)c2cc(NC(=O)Nc3ccccc3)ccc2O[C@@H](C)CCCCO[C@H]1CN(C)S(=O)(=O)c1ccc(F)cc1	/	0.7	/	0.9
O=C(CC1CC1)N[C@@H]1CC[C@@H](CCNS(=O)(=O)c2ccc(F)cc2)O[C@@H]1CO	/	4.0	/	4.3
Cc1cc(OCC(F)(F)C(F)(F)C(F)(F)C(F)(F)C(F)(F)C(F)F)nc(N)n1	/	-5.5	/	-5.1
COc1cc(/C=N/NC(=O)C2=NNC(=O)C2C)ccc1O (centres undefined)	3.8	-2.9	98.4*	-2.8
Cc1ccc(S(=O)(=O)N2[C@@H](c3ccc(Cl)cc3)C(C(=O)O)=CC[C@H]2c2ccc(C(C)C)cc2)cc1	4.2	2.6	94.8*	-4.7
CC(=O)N1CCN=C1SCc1ccccc1F	5.3	-4.9	99.0*	1.4
Cc1nc2ccc(S(=O)(=O)NCC(=O)NCc3ccccc3Cl)cc2s1	/	-1.4	/	-3.6
CN1CC(=O)N2C(c3ccc(Cl)cc3)c3[nH]c4ccccc4c3C[C@H]2C1=O (some centres undefined)	-3.9	-14.5	98.5*	-48.9
COc1cc(C(=O)Nc2ccc(C)cn2)ccc1OCC(=O)N1CCOCC1	-0.9	-5.5	17.8	-1.8
CCCNC(=O)C1(C)CCCN(Cc2ccc(C(=O)OCC)o2)C1 (centres undefined)	/	-1.3	/	0.5
COc1cc2ccccc2cc1C(=O)OCc1nc2ccsc2c(=O)[nH]1	-26.8	-2.3	-4.6	1.0
Cc1ccc(-c2cn3c(=S)[nH]nc3s2)cc1	9.4	-11.3	86.1*	0.5
Cc1ccc(NC(=O)CSc2nnc(CCC(=O)O)c(=O)[nH]2)cc1	2.2	2.6	98.4*	-1.0
COc1cccc(-c2nc(CS(=O)(=O)CC(=O)NC3CCCCCC3)c(C)o2)c1	3.2	0.9	98.4*	-15.5
CCOC(=O)CSc1nc2cc(C(=O)OC)ccc2c(=O)n1CCN1CCOCC1	4.1	12.5	/	6.6
NS(=O)(=O)c1ccc(N=Nc2c[nH]c(=O)c(O)c2)cc1	/	-6.0	89.5*	-9.3
CCC(C)n1c(-c2cccc(S(=O)(=O)N3CCOCC3)c2)n[nH]c1=S (centres undefined)	/	1.4	/	-0.4
SMILES	HDAC3 inh	GC-B act	ALR inh	GC-A act
CC(=O)NNC(=S)NC(=O)c1ccc(C)cc1	2.0	2.5	/	1.6
COc1cccc(-c2nc(CS(=O)(=O)CC(=O)NC3CC3)c(C)o2)c1	-14.8	1.5	-7.8	0.8
CNC(=S)N(CCc1c(C)[nH]c2ccc(F)cc12)Cc1cccnc1	/	-3.7	96.7*	-15.0
Cc1cccc(NC(=O)CSCC(=O)Nc2ccc(N3CCOCC3)cc2N2CCOCC2)c1	/	-5.0	/	-3.3
COc1cc(NC(=O)CSc2nnnn2-c2ccccc2)cc(OC)c1OC	2.7	3.8	0.3	-1.6
Cc1c(Cl)c(-c2n[nH]c(=S)n2CC(C)C)nn1C	8.8	6.7	92.6*	-1.3
O=C(O)c1ccc(-c2ccc(O)c(F)c2)cc1	/	3.0	98.0*	1.5
Cc1ccc2[nH]cc(CCNC(=O)c3cccs3)c2c1	-0.4	-10.6	97.5*	-5.7
CC(C)[C@@H]1Cc2[nH][nH]c(=O)c2[C@H](C(C)C)O1	/	2.3	/	-1.4
Cc1ccc(Nc2nnns2)cc1C	-3.2	3.2	87.2*	4.2
COc1ccc([C@@H]2C[C@H]3[C@@H](CN2S(=O)(=O)c2ccccc2)C(=O)C[C@@H](c2cccc4ccccc24)N3S(=O)(=O)c2ccc(C)cc2)cc1	/	7.1	/	-3.3
N#CNC(=Nc1ccccc1F)SCc1ccc(C(=O)O)cc1	3.7	0.9	98.6*	2.9
CCOC(=O)c1ccc(NC(=O)c2ccco2)cc1	1.1	-1.5	0.0	-2.7
Cc1nnc(N2C(=O)C(O)=C(C(=O)c3ccco3)C2c2ccc(C(C)C)cc2)s1 (centres undefined)	11.5	7.7	96.7*	1.1
O=C(c1ccccc1)c1ccc2cc(O)ccc2c1	1.8	-2.9	99.5*	2.8
COc1ccc(-n2c(SCC(=O)Nc3nccs3)nnc2-c2ccc(Cl)cc2)cc1	/	3.4	/	6.2
O=C(NNc1ccc([N+](=O)[O-])cc1)C1CC2CCCC(C1)C2=O (centres undefined)	-5.5	-4.6	85.8*	-2.7
O=S(=O)(c1ccccc1F)N1CCN(CCc2ccccc2)CC1	-3.0	6.6	/	-0.3
O=C(CNc1ccccc1)Nc1cccc2ccccc12	0.1	-7.8	-18.6	-6.5
CN(CCNC(=O)C1CCN(S(=O)(=O)N2CCOCC2)CC1)CCc1ccccc1	-4.4	-5.2	-0.4	-7.9
COc1ccccc1NS(=O)(=O)c1cc(NC(=O)c2[nH]c(C)c(C(C)=O)c2C)ccc1N1CCOCC1	5.5	0.4	-4.1	-1.1
COc1ccc(NC(=O)CSc2nc(O)cc(=O)[nH]2)c(OC)c1	-2.2	-4.5	98.9*	0.1
CC(C)NC(=O)C1(N2C(=O)c3ccccc3C2=O)CCCC1	/	1.5	/	1.3
Cc1nnc(SCC(=O)c2ccccc2F)n1Cc1ccccc1	2.5	4.0	93.8*	2.2
CCOC(=O)Cc1cc(=O)n2[nH]cc(-c3ccc(Cl)cc3)c2n1	-51.5	4.1	98.6*	10.4
SMILES	HDAC3 inh	GC-B act	ALR inh	GC-A act
O=C1Nc2ccc3c(c2C1=Cc1cc2c(cc1Br)OCO2)OCO3	/	-9.1	/	-27.5
O=C(OCC#CCSc1nnc(-c2cccc3ccccc23)o1)c1ccc(SC(F)(F)F)cc1	/	1.4	/	-0.9
CC(C)c1ccc(NC(=O)COC(=O)c2nn(C)c(=O)c3ccccc23)cc1	1.8	-2.1	-18.5	4.8
CCN(CCCNC(=O)c1[nH]c(C)c(C(C)=O)c1C)c1ccccc1	3.6	2.8	89.2*	-0.8
COc1cc(CNc2ccc(N3CCCCC3)cc2)ccc1OCC(=O)NC(C)(C)C	4.8	-1.4	99.0*	-1.6
COc1ccc(OC)c(NC(=O)c2c3c(nc4ccccc24)CCC3)c1	16.4	-5.2	-21.3	5.0
COc1cccc(/C=C2\SC(=S)N(NS(=O)(=O)c3ccc(C)cc3)C2=O)c1OC	7.3	7.2	90.6*	-0.6
S=C(NCCc1ccccn1)Nc1cccc(Cl)c1	-1.0	4.2	97.5*	4.0
CCOC(=O)c1ccc(N/C=C/C(=O)C(C)(C)C)cc1	1.9	-0.9	-3.6	-2.1
Cn1c(N)c(C(=O)COC(=O)COc2ccc(Cl)cc2Cl)c(=O)n(C)c1=O	2.5	5.1	/	9.7
CC(=O)N1CCN(c2ccc(Nc3ncnc4c3oc3ccccc34)cc2)CC1	5.8	10.0	99.2*	3.6

Screening results (PubChem BioAssay)
